Results as given in PubChem BioAssay (NCATS).
Inconclusive results are not listed. Values without a mark were called inactive. The source made the active and inactive calls. The call rests on the fitted dose curve; in most records, active means well fitted cell-killing curve with a large enough effect; inconclusive means small, poorly fitted or top-dose-only effect, or effect the other way; inactive means no such curve, though single readings can be large or run the other way.

Key:
[1] = Quantitative High-Throughput drug screen in 47 multiple myeloma cell lines against the NCATS MIPE library collection: OCIMY5_PLB cell viability assay (AID 1918988); further: nearly all actives have a fitted effect of over 65% in size;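 on viability, % of control: 100% = DMSO-treated wells and 0% = wells with media alone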
Method in brief: (§1)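 500 cells/well; MIPE 4.0 drugs pin-transferred; 48 h, 37C, 5% CO2. CellTiter-Glo, 5 min RT, luminescence. Controls: DMSO 100%, media 0%.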

[2] = Quantitative High-Throughput drug screen in 47 multiple myeloma cell lines against the NCATS MIPE library collection: OPM1_PLB cell viability assay (AID 1918989); further: nearly all actives have a fitted effect of over 40% in size
Method in brief: as §1

[3] = Quantitative High-Throughput drug screen in 47 multiple myeloma cell lines against the NCATS MIPE library collection: PE2_PLB cell viability assay (AID 1919869); further: nearly all actives have a fitted effect of over 35% in size;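 on viability (% of control): 100% = DMSO-only wells and 0% = cell-free media-only wells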
Method in brief: as §1

[4] = Quantitative High-Throughput drug screen in 47 multiple myeloma cell lines against the NCATS MIPE library collection: XG6_PLB cell viability assay (AID 1919865); further: nearly all actives have a fitted effect of over 40% in size
Method in brief: as §1

[5] = Quantitative High-Throughput drug screen in 47 multiple myeloma cell lines against the NCATS MIPE library collection: XG1_PLB cell viability assay (AID 1919866); further: nearly all actives have a fitted effect of over 35% in size
Method in brief: as §1

[6] = Quantitative High-Throughput drug screen in 47 multiple myeloma cell lines against the NCATS MIPE library collection: VP6_DJ cell viability assay (AID 1919867); further: nearly all actives have a fitted effect of over 40% in size
Method in brief: as §1

[7] = Quantitative High-Throughput drug screen in 47 multiple myeloma cell lines against the NCATS MIPE library collection: UTMC2_PLB cell viability assay (AID 1919868); settings: CellTiter-Glo ATP luminescence, 48 h; viability (% of DMSO control): at 45.8 µM (top of the series); further: nearly all actives have a fitted effect of over 55% in size;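 on viability (% of DMSO control): 100% = DMSO-only wells and 0% = media-only wells without cells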
Method in brief: as §1

[8] = Quantitative High-Throughput drug screen in 47 multiple myeloma cell lines against the NCATS MIPE library collection: SKMM1_PLB cell viability assay (AID 1919863); settings: SKMM1 myeloma viability, CellTiter-Glo ATP, 48 h; viability: stronger effect = lower value; further: nearly all actives have a fitted effect of over 35% in size
Method in brief: as §1

[9] = Quantitative High-Throughput drug screen in 47 multiple myeloma cell lines against the NCATS MIPE library collection: U266_ATCC cell viability assay (AID 1919864); further: nearly all actives have a fitted effect of over 35% in size;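 on viability (% of DMSO control): 0% = media-only wells without cells and 100% = DMSO-only wells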
Method in brief: as §1
Potency means the concentration at half of the fitted maximal effect.

N#Cc1cc(NC(=O)Nc2nnc(-c3ccncc3)s2)ccc1-c1cn[nH]c1
Potency [1]: 14.8 µM (active) | Potency [2]: inactive | Potency [3]: inactive

C=C(C)[C@@H]1CC[C@]2(C)CC[C@]3(C)[C@H](CC[C@@H]4[C@@]5(C)CC[C@H](O)C(C)(C)[C@H]5CC[C@]43C)[C@@H]12
Potency [1]: inactive | Potency [2]: inactive | Potency [4]: inactive | Potency [5]: inactive | Potency [6]: inactive | Potency [7]: inactive | Potency [3]: inactive

C[C@H](CCC(=O)O)[C@H]1CCC2C3C[C@H](O)[C@@H]4C[C@H](O)CC[C@]4(C)C3CC[C@@]21C (stereo partly specified)
Potency [1]: inactive | viability [8]: 96.1% | Potency [9]: inactive | Potency [5]: 18.7 µM (active) | Potency [7]: inactive | Potency [3]: inactive

CC(C)(C)[C@H](NC(=O)c1ccc(N)c(Cl)c1)C(=O)N1CCC[C@@H]1C(=O)N[C@H](C#N)CC(=O)O
viability, % of control [1]: 135% [at 3.51 µM] | viability [8]: 125% | viability (% of DMSO control) [9]: 129% [at 3.51 µM] | viability (% of control) [4]: 104% [at 3.51 µM] | Potency [6]: 0.834 µM (active) | viability (% of DMSO control) [7]: 157% [at 3.51 µM] | viability (% of control) [3]: 118% [at 3.51 µM]

CCN(CC)CCNC(=O)c1c(C)[nH]c(C=C2C(=O)Nc3ccc(F)cc32)c1C
Potency [1]: 8.55 µM (active) | Potency [8]: 27 µM (active) | Potency [9]: 3.4 µM (active) | Potency [4]: 1.71 µM (active) | Potency [5]: 3.03 µM (active) | Potency [6]: 1.52 µM (active) | Potency [7]: 0.54 µM (active) | Potency [3]: 2.15 µM (active)

Cn1cnc2c(F)c(Nc3ccc(Br)cc3F)c(C(=O)NOCCO)cc21
Potency [1]: inactive | Potency [2]: inactive | Potency [9]: inactive | Potency [4]: 0.0132 µM (active) | Potency [3]: 0.0743 µM (active)

FC(F)(F)c1ccc(Nc2nc3ccc(Oc4ccnc(-c5ncc(C(F)(F)F)[nH]5)c4)cc3[nH]2)cc1
Potency [1]: 16.6 µM (active) | Potency [2]: 20.9 µM (active) | Potency [9]: 13.2 µM (active) | Potency [4]: 16.6 µM (active) | Potency [5]: 14.8 µM (active) | Potency [3]: 26.4 µM (active)

Cc1cnc(NC(=O)Nc2cc(Br)c(C)cc2OC[C@@H]2CNCCO2)cn1
Potency [1]: 1.48 µM (active) | Potency [2]: 0.526 µM (active) | Potency [4]: 0.743 µM (active) | Potency [5]: 1.66 µM (active) | Potency [6]: 4.69 µM (active) | Potency [7]: 1.48 µM (active) | Potency [3]: 1.87 µM (active)

CC(C)(C)[N+]([O-])=Cc1ccc(S(=O)(=O)O)cc1S(=O)(=O)O
Potency [1]: inactive | Potency [2]: inactive | Potency [4]: inactive | Potency [5]: inactive | Potency [6]: inactive | Potency [3]: inactive

O=S(=O)(O)CCSSCCS(=O)(=O)O
Potency [1]: inactive | Potency [2]: inactive | Potency [4]: inactive | Potency [7]: inactive

CCCCCCCCCCCC(CC1OC(=O)C1CCCCCC)OC(=O)C(CC(C)C)NC=O (stereo unspecified)
Potency [1]: 18.7 µM (active) | Potency [8]: 16.6 µM (active) | Potency [9]: inactive | Potency [5]: inactive | Potency [6]: 7.43 µM (active) | Potency [3]: inactive

CCCCC(=O)O[C@]1(C(=O)CO)[C@@H](C)C[C@H]2[C@@H]3CCC4=CC(=O)C=C[C@]4(C)[C@@]3(F)[C@@H](O)C[C@@]21C
Potency [1]: 0.0093 µM (active) | viability [8]: 122% | Potency [9]: inactive | Potency [4]: inactive | Potency [5]: inactive | Potency [6]: 14.8 µM (active) | Potency [3]: inactive

C=CC1=C(C(=O)O)N2C(=O)[C@@H](NC(=O)C(=NO)c3csc(N)n3)[C@H]2SC1
Potency [1]: inactive | Potency [2]: inactive | Potency [4]: inactive | Potency [5]: inactive | Potency [3]: inactive

Oc1cc(-c2nc(-c3ccccc3)[nH]c2-c2ccncc2)ccc1Cl
Potency [1]: 18.7 µM (active) | Potency [8]: 16.6 µM (active) | Potency [9]: 16.6 µM (active) | Potency [4]: 2.35 µM (active) | Potency [5]: 2.35 µM (active) | Potency [6]: 3.72 µM (active) | Potency [7]: 7.43 µM (active) | Potency [3]: 5.26 µM (active)

CC(=O)ON=C1C(c2c(O)[nH]c3cc(Br)ccc23)=Nc2ccccc21
Potency [1]: 9.35 µM (active) | Potency [2]: 3.72 µM (active) | Potency [4]: 1.32 µM (active) | Potency [5]: 1.66 µM (active) | Potency [6]: 2.64 µM (active) | Potency [3]: 4.69 µM (active)

CC(C)c1cc(C(C)C)c(CC(=O)NS(=O)(=O)Oc2c(C(C)C)cccc2C(C)C)c(C(C)C)c1
Potency [1]: 33.2 µM (active) | Potency [2]: 9.35 µM (active) | Potency [9]: inactive | Potency [7]: 10.5 µM (active) | Potency [3]: 5.9 µM (active)

CCOC(=O)N1CCN([N+]([O-])=NOc2ccc([N+](=O)[O-])cc2C#N)CC1
Potency [1]: 0.833 µM (active) | Potency [2]: 0.418 µM (active) | Potency [5]: 0.372 µM (active) | Potency [6]: 0.743 µM (active) | Potency [7]: 0.526 µM (active) | Potency [3]: 0.743 µM (active)

Cc1cc(-c2nnc3n2CCCCC3)c(C)n1-c1ccccc1
Potency [1]: 23.5 µM (active) | Potency [2]: inactive | Potency [9]: inactive | Potency [5]: inactive | Potency [6]: inactive | Potency [7]: inactive | Potency [3]: inactive

Cc1[nH]c(C=C2C(=O)Nc3ccccc32)c(C)c1CCC(=O)O
Potency [1]: 18.7 µM (active) | Potency [2]: 23.5 µM (active) | Potency [4]: 0.372 µM (active) | Potency [5]: 2.96 µM (active) | Potency [6]: 13.2 µM (active) | Potency [7]: 0.935 µM (active) | Potency [3]: 9.35 µM (active)

CCCCCCCCCCCCCCCC(=O)OC[C@@H](NC(=O)C(Cl)Cl)[C@H](O)c1ccc([N+](=O)[O-])cc1
Potency [1]: inactive | Potency [2]: inactive | Potency [9]: inactive | Potency [4]: inactive | Potency [6]: inactive | Potency [3]: inactive

O=C(NNC(=O)c1ccc(CNS(=O)(=O)c2ccc(F)c(Cl)c2)cc1)c1ccccc1
Potency [1]: inactive | viability [8]: 126% | Potency [9]: inactive | Potency [4]: inactive | Potency [6]: inactive | Potency [7]: inactive | Potency [3]: inactive

O=C(CN1C(=O)C2(CCCC2)NC[C@H]1c1cc(F)cc(F)c1)Nc1ccc2c(c1)C[C@@]1(C2)C(=O)Nc2ncccc21
Potency [1]: inactive | Potency [2]: inactive | Potency [4]: inactive | Potency [5]: inactive | Potency [6]: inactive | Potency [7]: inactive

O=[N+]([O-])c1cn2c(n1)OC[C@@H](OCc1ccc(OC(F)(F)F)cc1)C2
Potency [1]: inactive | Potency [9]: 18.7 µM (active) | Potency [4]: inactive | Potency [5]: inactive

N#CNC(=NCCCCCCOc1ccc(Cl)cc1)Nc1ccncc1
Potency [1]: 0.0074 µM (active) | Potency [8]: 0.0166 µM (active) | Potency [4]: 18.7 µM (active) | Potency [5]: inactive | Potency [7]: inactive

CCCNS(=O)(=O)Nc1ncnc(OCCOc2ncc(Br)cn2)c1-c1ccc(Br)cc1
Potency [2]: inactive | Potency [9]: inactive | Potency [4]: inactive | Potency [5]: inactive | Potency [6]: inactive | Potency [7]: inactive

Cc1cnn(C)c1C(=O)Nc1cc(Nc2ccc3c(C=Cc4ccccn4)n[nH]c3c2)ccc1F
Potency [2]: 4.69 µM (active) | Potency [8]: 20.9 µM (active) | Potency [9]: 20.9 µM (active) | Potency [4]: 5.9 µM (active) | Potency [5]: 4.69 µM (active) | Potency [6]: 10.5 µM (active) | Potency [7]: 10.5 µM (active) | Potency [3]: 2.64 µM (active)

C[C@](Cc1c[nH]c2ccccc12)(NC(=O)OC1C2CC3CC(C2)CC1C3)C(=O)NC[C@H](NC(=O)CCC(=O)O)c1ccccc1 (stereo partly specified)
Potency [1]: inactive | Potency [9]: inactive | Potency [3]: inactive

CC(=O)C1=C(O)C=C2Oc3c(C(C)=O)c(O)c(C)c(O)c3C2(C)C1=O (stereo unspecified)
Potency [1]: 0.0012 µM (active) | Potency [5]: inactive | Potency [6]: inactive | Potency [7]: inactive | Potency [3]: inactive
